An excerpt weighted towards active compounds, which were near 3.8% of everything screened.
ATXN2 expr inh: Primary qHTS for Inhibitors of ATXN expression | HEK-293 ATXN2-luciferase reporter, luminescence, 24 h | Potency, µM (highest dose often 57 µM), for inactives: at the top dose activity change, negative = inhibition, most hits filed as inhibitors | AID 1745845, 2022 | 360,000 compounds, 0.72% hits; also: % is scaled to controls: 0 for no effect and ±100 for the full control effect; nearly all actives have a fitted effect of over 55% in size
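qHTS (up to 57 uM final) was run with 24 h compound exposure of reporter cells at 37 °C. Each well was multiplexed: SteadyGlo luminescence measured ATXN2-luciferase expression after a fluorogenic Gly-Phe-AFC viability readout (25 uM final).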
ATXN viability: Viability Counterscreen for Primary qHTS for Inhibitors of ATXN expression; S2 cells (HEK-293 line with an ATXN2-luciferase reporter) viability, CellTiter-Fluor protease fluorescence, 24 h; AID 651635, 2014; Potency, µM (titrated, usually from 56.7 µM), actives largely listed as cytotoxic; 400,000 compounds, 0.49% hits; also: nearly all actives have a fitted effect of over 40% in size
Nrf2 inh: Nrf2 qHTS screen for inhibitors. AID 504444, 2011. A549 ARE-Fluc reporter, luciferase luminescence, 18-24 h. Potency, µM (titrated, usually from 46 µM), for the others: top-dose activity change, negative = inhibition, hits mostly inhibitors. 360,000 compounds, 2.1% hits; also: % is scaled to controls: 0 for no effect and ±100 for the full control effect; nearly all actives have a fitted effect of over 60% in size
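Reporter: ARE-Fluc in A549. Exposure: 18-24 h, 37 °C, 5% CO2, 5% FBS OPTI-MEM. Readouts: fluorescent cytotoxicity (CellTiter-Fluor), then luminescent Nrf2 signal after BugLite.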
HepG2 viability: qHTS for Inhibitors of TGF-b: Cytotox Counterscreen; HepG2 CAGA-GFP viability, ATP luminescence, 18 h; Potency, µM (highest dose often 46.1 µM), inactives show at the top dose activity change, negative = cytotoxicity, actives largely listed as cytotoxic; 410,000 compounds, 0.76% hits; AID 588856, 2011
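CellTiter-Glo luminescence gave cytotoxicity after 18 hours at 37 degrees C. The cells were HepG2 CAGA-GFP in 1% FBS DMEM, stimulated with 500 pg/mL TGF-beta after compound addition. %Activity was normalised to no-cell wells (complete cell-killing) and DMSO (no toxicity), and curves were fitted and classified.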
A549 tox: Nrf2 qHTS screen for inhibitors: counterscreen for cytotoxicity | A549 ARE-Fluc cells, CellTiter-Fluor viability, 18-24 h | Potency, µM (titrated, usually from 46 µM), for inactives: top-dose activity change, negative = cytotoxicity, hits mostly inhibitors | 390,000 compounds, 0.16% hits | AID 504648, 2011; also: % is scaled to controls: 0 for no effect and ±100 for the full control effect
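Cytotoxicity counterscreen: CellTiter-Fluor fluorescence was measured in A549 ARE_Fluc cells after 18-24 h of compound exposure in a concentration series. The subsequent BugLite luminescent read reports ARE-luciferase activity.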
TGFb inhibitor: qHTS for Inhibitors of TGF-b; HepG2 CAGA-GFP TGF-b/SMAD3 reporter, GFP fluorescence, 18 h; TGF-beta stimulated, 500 pg/mL final; Potency, µM (titrated, usually from 46.1 µM), for inactives: at the highest dose activity, negative = inhibition, hits mostly inhibitors; 410,000 compounds, 1.2% hits; AID 588855, 2011; also: % is scaled to controls: 0 for no effect and ±100 for the full control effect; nearly all actives have a fitted effect of over 65% in size
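TGF-beta reporter screen: HEPG2 CAGA-GFP, 1% FBS, 500 pg/mL TGF-beta final, 18 h; per-cell GFP summed per well; curves fitted and categorized by class.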
Numbers without * were called inactive; i = inactive; ? = inconclusive; · = not tested or not shown; [ ] = dose if it differs, or a comment. Calls follow the shape of the dose curve; as a rule, active = well fitted curve in the direction sought with a large enough effect; inconclusive = small, poorly fitted or top-dose-only effect, or another doubt; inactive = no such curve, though single readings can be large; an effect the other way counts as inactive or inconclusive. Potency is read from the fitted curve at half-maximal effect.

SMILES	ATXN2 expr inh	ATXN viability	Nrf2 inh	HepG2 viability	A549 tox	TGFb inhibitor
O=C(Nc1nc(-c2ccccc2)cs1)Nc1ccc(F)cc1F	-6.4%	i	?	2.6%	-6.6%	0.0%
O=C(NCCc1ccccc1)c1sc2ncccc2c1-n1cccc1	21.7%	?	·	-16.2%	-0.3%	?
Cc1oc(-c2ccccc2Cl)nc1CSCC(=O)N1CCCC1	17.1%	i	?	-47.5%	-2.3%	3.8%
COc1cc2c(cc1OC)-c1cc(Nc3ccc(N(C)C)cc3)nc(=O)n1CC2	11.8%	i	?	1.2%	-2.6%	26.3%
COc1ccc(-c2cnc3c(NC=O)cc(-c4ccccc4OC)cn23)cc1OC	17.8µM*	i	·	-28.1%	·	?
CCCCC1CCC(C(=O)N2CC(=O)Nc3ccc(Cl)cc3C2c2ccc(F)cc2)CC1 (centres undefined)	·	·	6.3%[9.27 µM]	-34.1%	-14.9%	?
COC(=O)/C(=C1/Oc2cc(C)oc(=O)c2S1)C(F)(F)F	?	·	?	-30.0%	?	5.62µM*
COc1cccc(CNC(=O)CN2C(=O)N(c3ccc(C)cc3C)S(=O)(=O)c3ccccc32)c1OC	-27.4%	i	·	-4.0%	-18.5%	?
COc1ccc(NC(=O)/C=C/c2cccc(C(F)(F)F)c2)cn1	-24.4%	i	?	-11.9%	-7.0%	-4.5%
CC(O)(c1ccc(F)c(F)c1)c1nc(-c2cccc(F)c2)cs1 (centres undefined)	-9.5%	i	·	-24.4%	·	?
CCOc1ccc(NS(=O)(=O)c2ccc(C(=O)N3CCCC(C)C3)cc2)cc1 (centres undefined)	?	?	7.31µM*	-2.4%	-11.0%	-7.5%
CCOC(=O)C(NC(=O)c1ccccc1Cl)(Nc1ccc(C)c(C)c1)C(F)(F)F (centres undefined)	7.0%	i	-0.9%	-8.2%	1.7%	-20.1%
Cc1ncsc1CCOC(=O)c1ccc(N2CCOCC2)c([N+](=O)[O-])c1	-14.5%	i	6.9%	-13.2%	-0.8%	9.6%
N=c1oc2cc(O)ccc2cc1C(=O)Nc1ccc(Br)cc1	-23.6%	·	20.6µM*	0.6%	2.9%	-23.2%
O=C(NNC(=S)Nc1ccc(Cl)cc1)c1ccccc1OC(F)F	?	i	?	-59.3%	-15.2%	14.1µM*
COc1ccc(NC(=O)Nc2cnccn2)c(OC)c1	21.4%	i	1.4%	-2.0%	-9.1%	-18.3%
O=C(/C=C/c1ccccc1Br)c1ccc2c(c1)OCO2	3.0%	i	?	-39.9%	7.7%	?
Cc1ccc(-n2nc(C)c3c2C(Br)C(C)(C)CC3=O)nc1 (centres undefined)	-5.7%	i	7.31µM*	-36.7%	-13.8%	?
N#CC1=C(NC=NCc2ccccc2)Oc2ccc3ccccc3c2C1c1ccccc1 (centres undefined)	·	·	18.4µM*	·	-23.2%	·
Oc1ccc(N=Nc2nc(-c3ccccc3)c(-c3ccccc3)[nH]2)cc1	10.5%	11.2µM*	?	-28.0%	?	-30.1%
O=C(CSc1ccccc1)Nc1ccc(-c2nc3ccccc3[nH]2)cc1	6.9%	i	3.9%	15.8µM*	-6.9%	?
COc1ccccc1N1CCN(c2ncnc3c2nnn3C)CC1	·	·	·	-5.6%	5.5%	21.8%
O=C(NC1(Cc2ccccc2)CCN(Cc2ccc(-c3ccccc3)cc2)C1=O)c1ccccc1 (centres undefined)	?	31.6µM*	?	-24.9%	?	?
COc1ccc(S(=O)(=O)NCCc2sc(-c3cccc(F)c3)nc2C)cc1	0.0%	i	·	-23.8%	-2.4%	?
COc1ccc(NC(=O)c2ccco2)cc1NC(=O)C(C)(C)Oc1ccc(Cl)cc1	?	?	20.6µM*	-21.4%	-23.2%	?
SMILES	ATXN2 expr inh	ATXN viability	Nrf2 inh	HepG2 viability	A549 tox	TGFb inhibitor
CCCCCn1c(C(C)NC(=O)c2ccccc2)nc2ccccc21 (centres undefined)	-18.7%	i	-11.5%[9.27 µM]	-11.8%	12.8%	-10.9%
CC(Oc1ccc(F)cc1)C(=O)Nc1cc(S(=O)(=O)N2CCOCC2)ccc1N1CCCCC1 (centres undefined)	-16.8%	i	20.6µM*	-1.0%	?	-11.3%
Nc1ccc(-c2nc3c(Cl)cc(N)cc3[nH]2)cc1	10µM*	i	?	-8.5%	-14.4%	-11.9%
Cc1cccc(N(C)C(=O)CCNS(=O)(=O)c2ccc3c(c2)CCN3C(=O)C2CC2)c1	3.1%	i	·	-19.1%	10.3%	-4.2%
Cc1[nH]c2ccccc2c1/C=C/c1ccc2ccccc2n1	·	·	·	10µM*	·	0.2%
COc1ccc(S(=O)(=O)NCCS(=O)(=O)N2CCN(c3ccccc3F)CC2)cc1	·	·	·	-22.8%	10.0%	?
O=[S+]([O-])(c1c(F)cccc1F)N1CCN([S+](=O)([O-])c2c(F)c(F)c(F)c(F)c2F)CC1	·	·	-7.9%	·	-4.3%	·
CC(C)[C@H](N)C(=O)N[C@H]1CCC2C3CC=C4C[C@@H](O)CC[C@]4(C)C3CC[C@@]21C (some centres undefined)	·	?	·	20µM*	·	?
O=C(/C=C/c1ccccc1F)c1cccc([N+](=O)[O-])c1	·	?	16.2%	14.1µM*	8.6%	?
O=C(NCc1cccnc1)C(=O)NCC(c1ccco1)N1CCN(c2ccc(F)cc2)CC1 (centres undefined)	-20.2%	i	20.6µM*	-59.7%	-5.2%	-18.0%
CCCCC[C@@H](C)N1C[C@@H](COCc2ccccc2)Oc2cc(N3CC[C@@H](N(C)C)C3)ccc2S1(=O)=O	?	28.2µM*	·	·	·	·
COc1ccc(-c2cc3nc(C)n(N)c(=O)c3s2)cc1	·	i	6.51µM*	2.82µM*	16.1%	30.8%
O=C(NCc1ccccc1C(F)(F)F)c1cccc2c1C(=O)c1ccc(N3CCC(N4CCCCC4)CC3)cc1S2(=O)=O	28.2µM*	?	·	-40.6%	·	-7.9%
Cc1nc(NCC(=O)c2c[nH]c3ccccc23)sc1C	·	·	·	-17.2%	·	?
O=C(Nc1nc(-c2ccc([N+](=O)[O-])cc2)cs1)c1c(F)cccc1F	·	i	?	-9.6%	-17.8%	0.0%
Cc1cc(OCC(=O)Nc2ccncc2)cc(C)c1Cl	·	?	13µM*	-55.6%	0.9%	?
O=S(=O)(/C=C/C=C/S(=O)(=O)c1ccccc1)c1ccccc1	?	7.52µM*	25.9µM*	-80.3%	?	3.55µM*
Cc1cccc(C)c1NC(=O)Cn1cc(C=O)c2ccccc21	-24.6%	i	1.9%	-1.0%	2.4%	-22.7%
